# Laboratory results taken from publication PMC5540273 (PLoS ONE, 2017).
# Legend:
# Settings in all cases: concentration: 1 μM, replicates: in singlicate; n = 1
# TSSK3 = test system: TSSK3
# TTK = test system: TTK
# TXK = test system: TXK
# [1] = test system: TYK2(JH1domain-catalytic)
# [2] = test system: TYK2(JH2domain-pseudokinase)
# TYRO3 = test system: TYRO3
# ULK1 = test system: ULK1
# ULK2 = test system: ULK2
# ULK3 = test system: ULK3
# VEGFR2 = test system: T1, VEGFR2
# T1 construct: gene KDR
# VPS34 = test system: T2, VPS34
# T2 construct: gene PIK3C3
# VRK2 = test system: VRK2
# WEE1 = test system: WEE1
# WEE2 = test system: WEE2
# WNK1 = test system: WNK1
# WNK2 = test system: WNK2
# WNK3 = test system: WNK3
# WNK4 = test system: WNK4
# YANK1 = test system: T3, YANK1
# T3 construct: gene STK32A
# YANK2 = test system: T4, YANK2
# T4 construct: gene STK32B
# 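Also: KINOMEscan kinase panel screen.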
Compound,%Inh (TSSK3) [%],%Inh (TTK) [%],%Inh (TXK) [%],%Inh [1] [%],%Inh [2] [%],%Inh (TYRO3) [%],%Inh (ULK1) [%],%Inh (ULK2) [%],%Inh (ULK3) [%],%Inh (VEGFR2) [%],%Inh (VPS34) [%],%Inh (VRK2) [%],%Inh (WEE1) [%],%Inh (WEE2) [%],%Inh (WNK1) [%],%Inh (WNK2) [%],%Inh (WNK3) [%],%Inh (WNK4) [%],%Inh (YANK1) [%],%Inh (YANK2) [%]
C[C@@H](Oc1cc(-n2cnc3ccc(NC(=O)NC(C)(C)C)cc32)sc1C(N)=O)c1ccccc1Cl [GSK346294],21,0,0,8,0,0,0,0,15,3,0,5,5,12,14,25,33,0,0,0
NS(=O)(=O)CCc1cccc(Nc2nccc(-c3c(-c4cccc(NC(=O)c5c(F)cccc5F)c4)nn4ccccc34)n2)c1 [GSK336735],23,26,90.1,98.7,18,100,0,0,3,90,0,0,0,0,0,6,18,12,23,77
CN(C1=C(c2ccccc2)C(=O)NC1=O)c1ccccc1 [SB-334860],15,0,83,0,0,0,5,8,6,12,0,8,13,0,8,28,17,1,0,15
CC(C)Oc1ccc2c(-c3ccnc(Nc4ccc(N5CCN(C)CC5)cc4)n3)cnn2n1 [GW696155],96,89,13,98,99.4,0,99.9,99.8,100,60,96,8,30,0,12,42,52,31,0,0
N#Cc1c(N2CCOCC2)sc(-c2ccn[nH]2)c1-c1ccc(Cl)cc1,0,19,0,14,20,0,8,15,20,11,86,35,0,0,0,4,14,34,0,0
CC(=O)Nc1ccc(COc2ccc(Nc3ccnc4cc(-c5ccccn5)ccc34)cc2)cc1.Cl [GW440148],12,0,3,20,5,0,0,0,3,99.6,0,0,18,0,10,9,21,83,6,2
Fc1ccc(-c2ncn(CCCN3CCOCC3)c2-c2cccnc2)cc1 [SB-211743],0,15,0,0,7,0,4,2,18,0,0,20,0,0,8,0,0,0,0,0
O=c1cc(N2CCOCC2)nc2n(Cc3cccc4ccccc34)ccn12 [GSK2333389],0,10,0,24,10,0,14,7,7,0,98,0,13,12,2,0,0,0,1,0
COc1ccc(S(=O)(=O)NC2CCN(c3cc(C)nc(Nc4cccc(C#N)c4)n3)CC2)cc1.O=C(O)C(F)(F)F [GSK1653539],0,0,0,0,6,0,0,0,23,0,0,0,17,6,15,0,38,12,4,0
O=C(NCCNc1ccnc(Nc2ccc(F)cc2)n1)Nc1ccccc1F [GSK1379880],12,0,1,24,17,0,19,0,28,0,0,0,13,3,0,0,4,41,2,0
Cc1nnc(-c2ccc3occ(-c4ccc(C(C)O)cc4)c3c2)o1 (stereo not drawn),1,8,4,0,2,6,1,2,6,0,18,0,8,7,0,0,0,0,5,2
CCn1cnc2c(N)ncnc21 [GW345098],6,0,8,23,0,32,0,21,0,0,1,0,2,14,0,0,0,0,0,0
